Targets with a hit are over-represented here; the source holds about 8,800 in all. About 0.5% of all pairs of compound and target were hits.
Key:
Assay in all cases: log2 fold change, soluble protein after heating vs DMSO (PISA); higher = thermal stabilisation; K562 lysate, 10 uM; active = over 0.2 and 3.5 SD of the protein, either way, in both replicates (recomputed)
erlotinib = compound: C#Cc1cccc(Nc2ncnc3cc(OCCOC)c(OCCOC)cc23)c1 [erlotinib]
Procedure, shortened: (§1)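 Quantification was by TMTpro 16plex LC-MS/MS with equalised channel sums, applied to the supernatant after 21,000xg for 90 min. Samples were crude K562 extract at 1 mg/mL protein in PBS pH 7.4 with 1 mM MgCl2, treated with 10 μM compound for 30 min, heated for 3 min across 48°C-58°C, pooled and brought to 0.5% NP-40 at 4°C. Values are log-two fold changes in thermal stability relative to solvent controls, from duplicates.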

[1] = compound: C/C(=N\NC(=O)C1=CC(=CC=C1)S(=O)(=O)N2CCOCC2)/C3=C(C=CC(=C3)Cl)O
Procedure, shortened: as §1

[2] = compound: C1=CC(=CC=C1C2=NC3=C(N2)C=C(C=C3)C(=O)N)OC4=CC=C(C=C4)Cl
Procedure, shortened: as §1

[3] = compound: C1=CC2=C(C=CC(=C2)/C=C\3/C(=O)NC(=NCC4=CC=CS4)S3)N=C1
Procedure, shortened: as §1

[4] = compound: C1=CC2=NC=CN=C2C=C1/C=C/3\C(=O)NC(=O)S3
Procedure, shortened: as §1

[5] = compound: C1=CC=C(C=C1)C2=NC(=C(N2)C3=CC=NC=C3)C4=CC(=C(C=C4)Cl)O
Procedure, shortened: as §1

[6] = compound: C1=CC=C2C(=C1)C3=NNC4=CC=CC(=C43)C2=O
Procedure, shortened: as §1

[7] = compound: C1CCN(C1)C(=O)NC2=CC=CC(=C2)NC3=NC=C(C(=N3)NCCC4=CN=CN4)Br
Procedure, shortened: as §1

[8] = compound: C1CN(CCC1(CC2=CC=C(C=C2)Cl)N)C3=NC=NC4=C3C=CN4
Procedure, shortened: as §1

IRAK-1-4 Inhibitor I = compound: C1COCCN1CCN2C3=CC=CC=C3N=C2NC(=O)C4=CC(=CC=C4)[N+](=O)[O-] [IRAK-1-4 Inhibitor I]
Procedure, shortened: as §1

ibrutinib = compound: C=CC(=O)N1CCC[C@@H](n2nc(-c3ccc(Oc4ccccc4)cc3)c3c(N)ncnc32)C1 [ibrutinib]
Procedure, shortened: as §1

[9] = compound: CC(=O)c1cnc2ccc(-c3cc(Cl)c(O)c(Cl)c3)nc2c1N[C@H]1CC[C@H](CN(C)C)CC1
Procedure, shortened: as §1

ralimetinib = compound: CC(C)(C)Cn1c(N)nc2ccc(-c3[nH]c(C(C)(C)C)nc3-c3ccc(F)cc3)nc21 [ralimetinib]
Procedure, shortened: as §1

[10] = compound: CC(C)(O)CC(=O)NCCn1ccc2ncnc(Nc3ccc(Oc4cccc(C(F)(F)F)c4)c(Cl)c3)c21
Procedure, shortened: as §1

[11] = compound: CC(C)C1=C2N=C(C=C(N2N=C1)NCC3=CC=CC=C3)NCCCCCCN
Procedure, shortened: as §1

[12] = compound: CC1=C(C(CC(=O)N1)C2=CC=C(C=C2)C(F)(F)F)C(=O)NC3=C(C=C4C(=C3)C=NN4)F
Procedure, shortened: as §1

[13] = compound: CC1=C(C2=C(C=C1)C(=O)C3=CC=CC=C3N2CCCN)C
Procedure, shortened: as §1

[14] = compound: CC1=C(C=C(C=C1)NC(=O)C2=CC(=CC=C2)C(C)(C)C#N)NC3=CC4=C(C=C3)N=CN(C4=O)C
Procedure, shortened: as §1

[15] = compound: CC1=C(C=C(C=C1)NC(=O)C2=CC(=CC=C2)N(C)C)NC(=O)C3=CC=C(C=C3)O
Procedure, shortened: as §1

[16] = compound: CC1=CC=C(C=C1)SC2=C3C=C(SC3=CN=C2)C(=O)N
Procedure, shortened: as §1

Measured: log2 fold change

DIAPH3 (UniProt Q9NSV4)
inactive: erlotinib 0.042 | [1] 0.07 | [2] -0.022 | [3] 0.05 | [4] 0.074 | [5] 0.045 | [6] -0.066 | [7] -0.04 | [8] -0.082 | IRAK-1-4 Inhibitor I -0.041 | ibrutinib 0.012 | [9] 0.093 | ralimetinib 0.086 | [10] -0.032 | [11] -0.066 | [12] 0.043 | [13] 0.005 | [14] -0.011 | [15] 0.038 | [16] -0.035

COG7 (UniProt P83436)
Sequence of UniProt P83436 (P83436 whole entry, looked up): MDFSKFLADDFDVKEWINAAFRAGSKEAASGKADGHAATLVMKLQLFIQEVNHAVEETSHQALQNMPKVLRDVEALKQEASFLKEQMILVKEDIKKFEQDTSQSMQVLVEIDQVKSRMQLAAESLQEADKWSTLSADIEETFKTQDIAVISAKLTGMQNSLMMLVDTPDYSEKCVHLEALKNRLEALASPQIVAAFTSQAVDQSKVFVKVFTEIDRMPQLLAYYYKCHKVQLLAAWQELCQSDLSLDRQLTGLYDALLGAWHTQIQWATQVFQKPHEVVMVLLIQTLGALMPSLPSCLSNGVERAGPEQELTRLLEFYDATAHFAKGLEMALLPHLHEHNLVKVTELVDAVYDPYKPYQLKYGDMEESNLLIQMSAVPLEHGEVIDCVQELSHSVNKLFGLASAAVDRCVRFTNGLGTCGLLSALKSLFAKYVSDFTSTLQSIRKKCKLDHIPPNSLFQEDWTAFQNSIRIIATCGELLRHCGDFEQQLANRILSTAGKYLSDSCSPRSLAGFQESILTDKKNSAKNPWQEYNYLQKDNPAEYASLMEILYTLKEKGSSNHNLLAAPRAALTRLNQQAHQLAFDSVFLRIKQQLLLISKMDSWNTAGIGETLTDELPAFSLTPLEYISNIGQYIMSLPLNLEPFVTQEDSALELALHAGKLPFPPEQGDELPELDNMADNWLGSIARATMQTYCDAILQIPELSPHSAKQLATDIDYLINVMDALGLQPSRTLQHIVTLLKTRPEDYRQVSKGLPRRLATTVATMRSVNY
inactive: erlotinib 0.026 | [1] -0.007 | [2] -0.025 | [3] 0.034 | [4] 0.012 | [5] 0.006 | [6] -0.037 | [7] -0.022 | [8] 0.05 | IRAK-1-4 Inhibitor I -0.039 | ibrutinib -0.04 | [9] -0.012 | ralimetinib 0.03 | [10] 0.006 | [11] -0.049 | [12] -0.034 | [13] -0.001 | [14] -0.029 | [15] 0.058 | [16] -0.007

DDA1 (UniProt Q9BW61)
inactive: erlotinib -0.004 | [1] -0.001 | [2] 0.036 | [3] -0.03 | [4] 0.008 | [5] -0.093 | [6] 0.016 | [7] -0.017 | [8] -0.01 | IRAK-1-4 Inhibitor I 0.012 | ibrutinib 0.108 | [9] -0.003 | ralimetinib 0 | [10] 0.019 | [11] -0.072 | [12] 0.028 | [13] 0.022 | [14] 0.01 | [15] 0.018 | [16] -0.017

CMIP (UniProt Q8IY22)
inactive: erlotinib 0.003 | [1] 0.05 | [2] -0.008 | [3] 0.055 | [4] 0.035 | [5] 0.023 | [6] -0.067 | [7] -0.001 | [8] -0.023 | IRAK-1-4 Inhibitor I -0.011 | ibrutinib 0.057 | [9] 0.024 | ralimetinib 0 | [10] 0.004 | [11] -0.011 | [12] 0.001 | [13] -0.021 | [14] 0 | [15] 0.029 | [16] 0.004

DMXL1 (UniProt Q9Y485)
inactive: erlotinib 0.006 | [1] 0.016 | [2] -0.015 | [3] -0.017 | [4] -0.024 | [5] -0.008 | [6] -0.026 | [7] -0.013 | [8] -0.001 | IRAK-1-4 Inhibitor I 0.016 | ibrutinib -0.02 | [9] -0.025 | ralimetinib 0.021 | [10] -0.012 | [11] 0.016 | [12] -0.001 | [13] -0.024 | [14] 0 | [15] 0.064 | [16] -0.026

DLD (UniProt P09622)
inactive: erlotinib 0.014 | [1] 0 | [2] 0.022 | [3] -0.01 | [4] 0.025 | [5] 0.004 | [6] 0.007 | [7] 0.008 | [8] 0.006 | IRAK-1-4 Inhibitor I 0.026 | ibrutinib 0.003 | [9] 0.003 | ralimetinib -0.006 | [10] -0.016 | [11] -0.013 | [12] -0.03 | [13] -0.006 | [14] 0.049 | [15] -0.007 | [16] 0.004

DOCK7 (UniProt Q96N67)
inactive: erlotinib 0.078 | [1] 0.009 | [2] -0.045 | [3] -0.041 | [4] -0.126 | [5] 0.014 | [6] -0.023 | [7] -0.003 | [8] 0.016 | IRAK-1-4 Inhibitor I 0.024 | ibrutinib -0.117 | [9] -0.009 | ralimetinib 0.077 | [10] -0.054 | [11] 0.021 | [12] 0.03 | [13] -0.078 | [14] 0.009 | [15] 0.065 | [16] -0.028

DMAC2L (UniProt Q99766)
inactive: erlotinib -0.057 | [1] 0.033 | [2] -0.017 | [3] 0.008 | [4] -0.074 | [5] 0.015 | [6] -0.066 | [7] -0.068 | [8] 0.027 | IRAK-1-4 Inhibitor I -0.005 | ibrutinib 0.046 | [9] -0.046 | ralimetinib 0.037 | [10] -0.017 | [11] 0.017 | [12] 0.005 | [13] -0.018 | [14] 0.008 | [15] -0.043 | [16] -0.019

COG4 (UniProt Q9H9E3)
Sequence of UniProt Q9H9E3 (Q9H9E3 whole entry, looked up): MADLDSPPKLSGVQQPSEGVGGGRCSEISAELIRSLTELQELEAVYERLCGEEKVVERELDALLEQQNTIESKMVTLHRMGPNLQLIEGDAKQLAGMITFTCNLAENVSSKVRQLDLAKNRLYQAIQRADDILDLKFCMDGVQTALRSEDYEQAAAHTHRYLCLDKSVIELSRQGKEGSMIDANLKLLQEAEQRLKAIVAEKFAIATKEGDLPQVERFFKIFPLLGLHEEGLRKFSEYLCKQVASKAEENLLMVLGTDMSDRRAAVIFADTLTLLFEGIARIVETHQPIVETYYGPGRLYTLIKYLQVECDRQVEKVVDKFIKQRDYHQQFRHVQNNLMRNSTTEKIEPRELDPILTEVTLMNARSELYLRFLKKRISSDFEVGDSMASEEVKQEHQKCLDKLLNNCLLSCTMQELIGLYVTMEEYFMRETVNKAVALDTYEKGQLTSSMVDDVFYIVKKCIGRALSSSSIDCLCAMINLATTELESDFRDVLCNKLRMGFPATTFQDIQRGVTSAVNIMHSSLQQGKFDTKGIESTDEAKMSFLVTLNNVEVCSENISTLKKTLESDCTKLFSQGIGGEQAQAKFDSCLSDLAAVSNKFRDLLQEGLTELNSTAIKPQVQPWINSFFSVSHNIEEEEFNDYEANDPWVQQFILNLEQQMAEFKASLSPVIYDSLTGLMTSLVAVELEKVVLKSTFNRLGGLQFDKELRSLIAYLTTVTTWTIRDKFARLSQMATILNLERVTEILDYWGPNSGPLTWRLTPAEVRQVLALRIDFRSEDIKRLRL
inactive: erlotinib 0.029 | [1] -0.015 | [2] -0.05 | [3] -0.015 | [4] -0.018 | [5] 0.008 | [6] -0.057 | [7] 0.011 | [8] 0.039 | IRAK-1-4 Inhibitor I 0.009 | ibrutinib 0.014 | [9] 0.005 | ralimetinib -0.007 | [10] -0.042 | [11] -0.029 | [12] 0 | [13] -0.001 | [14] -0.049 | [15] -0.033 | [16] 0

COG5 isoform 2 (UniProt Q9UP83)
inactive: erlotinib 0.073 | [1] 0.016 | [2] -0.044 | [3] 0.001 | [4] -0.004 | [5] 0.019 | [6] 0.031 | [7] 0.019 | [8] 0.043 | IRAK-1-4 Inhibitor I -0.001 | ibrutinib 0.061 | [9] -0.036 | ralimetinib 0.074 | [10] -0.027 | [11] 0.037 | [12] -0.005 | [13] 0.04 | [14] -0.016 | [15] 0.073 | [16] 0.052

CSPP1 (UniProt Q1MSJ5)
Sequence of UniProt Q1MSJ5 (Q1MSJ5 whole entry, looked up): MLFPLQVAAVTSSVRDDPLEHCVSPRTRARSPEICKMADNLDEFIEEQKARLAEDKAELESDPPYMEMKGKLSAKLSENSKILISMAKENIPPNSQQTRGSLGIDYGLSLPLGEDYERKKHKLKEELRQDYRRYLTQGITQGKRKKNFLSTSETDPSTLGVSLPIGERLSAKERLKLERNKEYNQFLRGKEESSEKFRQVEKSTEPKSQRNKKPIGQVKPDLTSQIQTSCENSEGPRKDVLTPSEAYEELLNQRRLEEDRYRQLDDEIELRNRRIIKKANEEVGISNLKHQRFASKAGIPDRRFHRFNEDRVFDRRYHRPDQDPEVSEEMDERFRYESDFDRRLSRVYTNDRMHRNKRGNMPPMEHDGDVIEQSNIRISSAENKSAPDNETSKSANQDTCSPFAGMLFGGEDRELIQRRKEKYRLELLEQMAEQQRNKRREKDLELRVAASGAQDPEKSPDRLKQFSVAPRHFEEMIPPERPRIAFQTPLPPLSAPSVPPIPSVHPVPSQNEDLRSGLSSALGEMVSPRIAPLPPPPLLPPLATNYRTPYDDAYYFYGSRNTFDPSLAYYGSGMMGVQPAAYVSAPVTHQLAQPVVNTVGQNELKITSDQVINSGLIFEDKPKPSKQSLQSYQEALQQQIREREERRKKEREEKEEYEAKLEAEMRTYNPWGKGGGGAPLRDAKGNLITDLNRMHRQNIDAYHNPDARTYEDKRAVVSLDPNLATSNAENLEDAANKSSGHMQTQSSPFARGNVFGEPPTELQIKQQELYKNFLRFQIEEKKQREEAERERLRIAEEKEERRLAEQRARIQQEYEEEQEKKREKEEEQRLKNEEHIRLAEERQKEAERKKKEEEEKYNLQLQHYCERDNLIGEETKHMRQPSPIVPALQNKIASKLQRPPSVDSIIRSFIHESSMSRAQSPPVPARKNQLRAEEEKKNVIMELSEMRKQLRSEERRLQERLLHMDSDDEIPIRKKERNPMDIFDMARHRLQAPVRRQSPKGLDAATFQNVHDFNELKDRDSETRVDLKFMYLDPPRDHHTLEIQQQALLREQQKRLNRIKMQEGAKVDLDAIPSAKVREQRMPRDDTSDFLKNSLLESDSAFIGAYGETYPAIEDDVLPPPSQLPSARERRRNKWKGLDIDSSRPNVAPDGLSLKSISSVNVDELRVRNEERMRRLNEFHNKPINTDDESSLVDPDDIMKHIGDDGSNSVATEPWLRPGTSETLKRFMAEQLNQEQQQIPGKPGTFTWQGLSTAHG
inactive: erlotinib -0.028 | [1] -0.094 | [2] 0.079 | [3] 0.017 | [4] -0.088 | [5] 0.021 | [6] -0.137 | [7] -0.02 | [8] 0.007 | IRAK-1-4 Inhibitor I -0.026 | ibrutinib 0.052 | [9] 0 | ralimetinib 0 | [10] 0.026 | [11] -0.023 | [12] 0 | [13] -0.015 | [14] -0.074 | [15] -0.006 | [16] 0.084

COQ9 (UniProt O75208)
inactive: erlotinib -0.015 | [1] -0.075 | [2] -0.001 | [3] 0.041 | [4] 0.046 | [5] 0 | [6] -0.029 | [7] -0.02 | [8] 0.029 | IRAK-1-4 Inhibitor I -0.011 | ibrutinib 0.104 | [9] 0.023 | ralimetinib 0.015 | [10] -0.008 | [11] -0.036 | [12] 0.017 | [13] 0.007 | [14] -0.024 | [15] 0.037 | [16] 0

DERA (UniProt Q9Y315)
Sequence of UniProt Q9Y315 (Q9Y315 whole entry, looked up): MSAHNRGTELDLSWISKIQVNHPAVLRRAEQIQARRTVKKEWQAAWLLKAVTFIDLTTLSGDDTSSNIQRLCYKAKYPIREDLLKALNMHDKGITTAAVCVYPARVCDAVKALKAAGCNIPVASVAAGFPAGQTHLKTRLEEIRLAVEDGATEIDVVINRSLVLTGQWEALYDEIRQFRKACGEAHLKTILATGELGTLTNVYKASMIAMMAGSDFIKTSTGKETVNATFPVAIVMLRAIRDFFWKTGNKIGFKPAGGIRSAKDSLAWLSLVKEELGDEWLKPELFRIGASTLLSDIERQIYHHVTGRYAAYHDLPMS
inactive: erlotinib -0.008 | [1] 0.008 | [2] 0.028 | [3] 0.014 | [4] 0.015 | [5] 0.001 | [6] 0.019 | [7] 0.013 | [8] 0.023 | IRAK-1-4 Inhibitor I 0.002 | ibrutinib -0.011 | [9] 0.008 | ralimetinib 0.008 | [10] -0.032 | [11] 0.013 | [12] -0.01 | [13] -0.037 | [14] 0.033 | [15] -0.008 | [16] -0.017

DOCK8 (UniProt Q8NF50)
inactive: erlotinib -0.001 | [1] -0.073 | [2] -0.016 | [3] 0.018 | [4] 0.005 | [5] 0.017 | [6] -0.023 | [7] 0.04 | [8] -0.021 | IRAK-1-4 Inhibitor I 0.014 | ibrutinib -0.033 | [9] -0.012 | ralimetinib 0.03 | [10] 0.047 | [11] 0.003 | [12] -0.005 | [13] 0.022 | [14] 0.004 | [15] 0.057 | [16] -0.011

CHML (UniProt P26374)
inactive: erlotinib -0.03 | [1] -0.031 | [2] 0.028 | [3] -0.026 | [4] -0.013 | [5] -0.021 | [6] -0.004 | [7] -0.033 | [8] -0.001 | IRAK-1-4 Inhibitor I -0.012 | ibrutinib -0.029 | [9] -0.017 | ralimetinib -0.008 | [10] -0.004 | [11] -0.009 | [12] -0.012 | [13] 0 | [14] -0.003 | [15] -0.017 | [16] -0.006

DICER1 (UniProt Q9UPY3)
Sequence of UniProt Q9UPY3 (Q9UPY3 whole entry, looked up): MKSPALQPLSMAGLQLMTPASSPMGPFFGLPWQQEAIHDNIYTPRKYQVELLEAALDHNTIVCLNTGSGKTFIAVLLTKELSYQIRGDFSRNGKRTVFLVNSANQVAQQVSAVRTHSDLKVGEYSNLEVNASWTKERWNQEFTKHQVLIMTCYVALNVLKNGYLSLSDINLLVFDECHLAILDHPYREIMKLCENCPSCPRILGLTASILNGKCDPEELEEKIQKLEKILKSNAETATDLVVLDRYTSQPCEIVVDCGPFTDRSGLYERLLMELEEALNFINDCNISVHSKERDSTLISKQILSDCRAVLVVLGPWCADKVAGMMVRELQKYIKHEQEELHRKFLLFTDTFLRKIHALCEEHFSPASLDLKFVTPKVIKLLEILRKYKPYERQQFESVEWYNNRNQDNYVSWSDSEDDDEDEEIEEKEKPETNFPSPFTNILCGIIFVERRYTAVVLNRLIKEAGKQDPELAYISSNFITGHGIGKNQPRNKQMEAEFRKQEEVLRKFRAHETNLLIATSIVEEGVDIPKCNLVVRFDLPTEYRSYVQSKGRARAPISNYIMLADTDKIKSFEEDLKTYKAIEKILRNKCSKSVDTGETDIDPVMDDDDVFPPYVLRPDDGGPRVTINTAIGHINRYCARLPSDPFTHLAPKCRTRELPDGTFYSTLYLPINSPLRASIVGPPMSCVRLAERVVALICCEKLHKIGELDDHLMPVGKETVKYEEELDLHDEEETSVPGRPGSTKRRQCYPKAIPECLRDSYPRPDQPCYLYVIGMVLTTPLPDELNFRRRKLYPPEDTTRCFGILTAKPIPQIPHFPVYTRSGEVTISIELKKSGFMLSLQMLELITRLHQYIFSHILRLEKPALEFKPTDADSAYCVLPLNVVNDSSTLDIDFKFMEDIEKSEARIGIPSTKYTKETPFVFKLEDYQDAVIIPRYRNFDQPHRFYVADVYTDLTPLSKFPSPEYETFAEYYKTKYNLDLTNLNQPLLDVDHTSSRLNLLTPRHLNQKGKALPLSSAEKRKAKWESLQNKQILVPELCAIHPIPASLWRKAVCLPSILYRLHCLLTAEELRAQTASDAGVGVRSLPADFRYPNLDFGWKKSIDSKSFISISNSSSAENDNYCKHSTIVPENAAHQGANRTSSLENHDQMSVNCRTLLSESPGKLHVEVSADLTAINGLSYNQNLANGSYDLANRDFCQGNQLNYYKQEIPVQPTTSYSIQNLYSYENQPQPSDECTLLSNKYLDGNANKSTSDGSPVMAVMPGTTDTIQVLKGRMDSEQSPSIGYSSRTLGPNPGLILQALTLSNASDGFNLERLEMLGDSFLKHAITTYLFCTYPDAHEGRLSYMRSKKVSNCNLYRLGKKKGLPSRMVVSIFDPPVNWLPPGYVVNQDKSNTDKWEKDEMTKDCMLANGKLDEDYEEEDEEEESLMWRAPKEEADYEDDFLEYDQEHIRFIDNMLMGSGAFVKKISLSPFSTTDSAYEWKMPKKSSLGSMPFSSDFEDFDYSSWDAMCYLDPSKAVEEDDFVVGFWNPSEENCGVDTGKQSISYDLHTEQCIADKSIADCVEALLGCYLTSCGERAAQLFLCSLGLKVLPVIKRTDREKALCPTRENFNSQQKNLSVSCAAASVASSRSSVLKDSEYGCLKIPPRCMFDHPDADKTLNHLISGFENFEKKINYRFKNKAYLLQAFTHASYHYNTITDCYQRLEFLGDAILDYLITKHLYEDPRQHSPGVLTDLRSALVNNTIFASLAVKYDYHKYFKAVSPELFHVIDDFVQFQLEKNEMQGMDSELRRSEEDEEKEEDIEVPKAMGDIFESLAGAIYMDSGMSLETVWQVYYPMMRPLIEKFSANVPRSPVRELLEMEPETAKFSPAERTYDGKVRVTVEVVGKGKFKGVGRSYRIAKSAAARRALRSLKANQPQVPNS
inactive: erlotinib 0.013 | [1] -0.088 | [2] -0.056 | [3] -0.023 | [4] -0.027 | [5] 0.03 | [6] -0.025 | [7] -0.064 | [8] -0.042 | IRAK-1-4 Inhibitor I -0.016 | ibrutinib -0.011 | [9] 0.037 | ralimetinib 0.019 | [10] -0.055 | [11] 0.012 | [12] 0.044 | [13] 0.003 | [14] 0.018 | [15] 0.013 | [16] 0

Source: the supplement of paper PMC10849652
